Experimental data from PubChem BioAssay AID1159580 (chemical genetic matrix, 2015).
Screen size: about 5,500 compounds; about 2,000 (36%) were called active. Another 18% or so got no clear call; they are omitted. No stated cut-off is given here; in the data, active means normalized growth mostly below about 0.91 (no sharp cut-off); inconclusive means no clear call, values can overlap the other calls; inactive means mostly above about 0.92. The list shows a part of the results.

Assay: chemical genetic growth profiling, strain panel (AID 1159580);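 further: tested at 20 µM; growth read once vehicle control cultures reached saturation at 30 °C; 1 = growth at the plate median or of vehicle wells; lower values mean less growth of the strain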
Conditions: growth OD

Measured: normalized growth

COc1cccc(OC)c1C(=O)N[C@@H]1C(=O)N2[C@@H]1SC(C)(C)[C@@H]2C(=O)O
inactive: S. cerevisiae deletion strains, locus YJR066W, strain TOR1, hits give low values 0.974 | S. cerevisiae deletion strains, locus YJR075W, strain HOC1, hits give low values 0.998 | S. cerevisiae deletion strains, locus YKL009W, strain mrt4, hits give low values 0.946 | S. cerevisiae deletion strains, locus YKL068W, hits give low values 0.975 | S. cerevisiae deletion strains, locus YKL085W, strain MDH1 (second series), hits give low values 0.986 | S. cerevisiae deletion strains, locus YKL085W, strain MDH1, hits give low values 0.986 | S. cerevisiae deletion strains, locus YKL160W, strain elf1, hits give low values 0.978 | S. cerevisiae deletion strains, locus YKR001C, strain vps1, hits give low values 0.973 | S. cerevisiae deletion strains, locus YKR026C, strain gcn3, hits give low values 1 | S. cerevisiae deletion strains, locus YKR091W, strain srl3, hits give low values 1 | S. cerevisiae deletion strains, locus YLL001W, strain dnm1, hits give low values 0.963 | S. cerevisiae deletion strains, locus YLL026W, hits give low values 0.993 | S. cerevisiae deletion strains, locus YLL041C, strain sdh2, hits give low values 0.994 | S. cerevisiae deletion strains, locus YLR027C, strain aat2, hits give low values 0.995 | S. cerevisiae deletion strains, locus YLR039C, strain RIC1, hits give low values 1 | S. cerevisiae deletion strains, locus YLR058C, strain SHM2, hits give low values 1.01 | S. cerevisiae deletion strains, locus YLR102C, strain apc9, hits give low values 0.985 | S. cerevisiae deletion strains, locus YLR113W, strain HOG1, hits give low values 0.982 | S. cerevisiae deletion strains, locus YLR221C, strain rsa3, hits give low values 1 | S. cerevisiae deletion strains, locus YLR258W, strain gsy2, hits give low values 0.999 | S. cerevisiae deletion strains, locus YLR262C, strain YPT6 (second series), hits give low values 1 | S. cerevisiae deletion strains, locus YLR262C, strain YPT6, hits give low values 1.03 | S. cerevisiae deletion strains, locus YLR268W, strain sec22, hits give low values 0.993 | S. cerevisiae deletion strains, locus YLR320W, strain mms22, hits give low values 0.986 | S. cerevisiae deletion strains, locus YLR330W, strain CHS5, hits give low values 0.993 | S. cerevisiae deletion strains, locus YLR342W, strain FKS1 (second series), hits give low values 1.03 | S. cerevisiae deletion strains, locus YLR342W, strain FKS1, hits give low values 0.988 | S. cerevisiae deletion strains, locus YLR357W, strain rsc2, hits give low values 0.994 | S. cerevisiae deletion strains, locus YLR370C, strain arc18, hits give low values 1.01 | S. cerevisiae deletion strains, locus YLR371W, strain rom2, hits give low values 0.993 | S. cerevisiae deletion strains, locus YLR384C, strain iki3, hits give low values 0.991 | S. cerevisiae deletion strains, locus YLR418C, strain cdc73, hits give low values 0.996 | S. cerevisiae deletion strains, locus YML016C, strain PPZ1, hits give low values 1 | S. cerevisiae deletion strains, locus YML032C, strain rad52, hits give low values 0.991 | S. cerevisiae deletion strains, locus YML120C, strain ndi1, hits give low values 0.992 | S. cerevisiae deletion strains, locus YML124C, strain tub3, hits give low values 0.991 | S. cerevisiae deletion strains, locus YMR058W, strain fet3, hits give low values 1 | S. cerevisiae deletion strains, locus YMR078C, strain ctf18, hits give low values 0.995 | S. cerevisiae deletion strains, locus YMR125W, strain sto1, hits give low values 1.02 | S. cerevisiae deletion strains, locus YMR129W, hits give low values 0.992 | S. cerevisiae deletion strains, locus YMR205C, strain PFK2, hits give low values 0.991 | S. cerevisiae deletion strains, locus YMR223W, strain ubp8, hits give low values 1.01 | S. cerevisiae deletion strains, locus YMR231W, strain pep5, hits give low values 0.997 | S. cerevisiae deletion strains, locus YMR263W, strain SAP30, hits give low values 0.972 | S. cerevisiae deletion strains, locus YMR307W, strain GAS1, hits give low values 1.25 | S. cerevisiae deletion strains, locus YNL067W, strain RPL9B, hits give low values 0.962 | S. cerevisiae deletion strains, locus YNL071W, strain lat1, hits give low values 1 | S. cerevisiae deletion strains, locus YNL128W, strain TEP1, hits give low values 0.974 | S. cerevisiae deletion strains, locus YNL153C, strain GIM3, hits give low values 1.01 | S. cerevisiae deletion strains, locus YNL183C, strain NPR1, hits give low values 0.971 | S. cerevisiae deletion strains, locus YNL209W, strain ssb2, hits give low values 1.01 | S. cerevisiae deletion strains, locus YNL233W, strain BNI4, hits give low values 1.01 | S. cerevisiae deletion strains, locus YNL248C, strain rpa49, hits give low values 1.01 | S. cerevisiae deletion strains, locus YNL250W, strain rad50, hits give low values 0.921 | S. cerevisiae deletion strains, locus YNL271C, strain bni1, hits give low values 0.991 | S. cerevisiae deletion strains, locus YNL298W, strain CLA4, hits give low values 0.98 | S. cerevisiae deletion strains, locus YNL307C, strain MCK1, hits give low values 1 | S. cerevisiae deletion strains, locus YNL322C, strain KRE1 (second series), hits give low values 1.01 | S. cerevisiae deletion strains, locus YNL322C, strain KRE1, hits give low values 1 | S. cerevisiae deletion strains, locus YNR049C, strain mso1, hits give low values 0.995 | S. cerevisiae deletion strains, locus YNR052C, strain pop2, hits give low values 0.987 | S. cerevisiae deletion strains, locus YOL006C, strain TOP1, hits give low values 1.01 | S. cerevisiae deletion strains, locus YOL012C, strain htz1 0.716 | S. cerevisiae deletion strains, locus YOR001W, strain rrp6, hits give low values 0.99 | S. cerevisiae deletion strains, locus YOR061W, strain CKA2, hits give low values 1 | S. cerevisiae deletion strains, locus YOR069W, strain VPS5, hits give low values 0.999 | S. cerevisiae deletion strains, locus YOR070C, strain gyp1, hits give low values 1.01 | S. cerevisiae deletion strains, locus YOR080W, strain dia2, hits give low values 0.99 | S. cerevisiae deletion strains, locus YOR083W, strain WHI5, hits give low values 0.95 | S. cerevisiae deletion strains, locus YOR106W, strain vam3, hits give low values 0.994 | S. cerevisiae deletion strains, locus YOR136W, strain idh2, hits give low values 0.992 | S. cerevisiae deletion strains, locus YOR144C, strain elg1, hits give low values 0.989 | S. cerevisiae deletion strains, locus YOR184W, strain ser1, hits give low values 0.996 | S. cerevisiae deletion strains, locus YOR231W, strain MKK1, hits give low values 0.988 | S. cerevisiae deletion strains, locus YOR265W, strain rbl2, hits give low values 1 | S. cerevisiae deletion strains, locus YOR270C, strain vph1, hits give low values 1 | S. cerevisiae deletion strains, locus YOR290C, strain snf2, hits give low values 1 | S. cerevisiae deletion strains, locus YOR316C, strain cot1, hits give low values 0.977 | S. cerevisiae deletion strains, locus YPL051W, strain arl3, hits give low values 0.989 | S. cerevisiae deletion strains, locus YPL055C, strain LGE1, hits give low values 0.968 | S. cerevisiae deletion strains, locus YPL078C, strain atp4, hits give low values 0.97 | S. cerevisiae deletion strains, locus YPL106C, strain sse1, hits give low values 1.03 | S. cerevisiae deletion strains, locus YPL240C, strain hsp82, hits give low values 0.999 | S. cerevisiae deletion strains, locus YPL241C, strain CIN2, hits give low values 1 | S. cerevisiae deletion strains, locus YPL256C, strain CLN2, hits give low values 1.06 | S. cerevisiae deletion strains, locus YPR141C, strain kar3, hits give low values 0.972 | S. cerevisiae deletion strains, locus YPR163C, strain tif3, hits give low values 0.987 | S. cerevisiae deletion strains, locus YPR167C, strain met16, hits give low values 0.979 | S. cerevisiae deletion strains, strain wtn01, hits give low values 1.01 | S. cerevisiae strains, strain wild type, hits give low values 1
